Tests used:
[1] = target: Glycogen synthase kinase-3 alpha (Homo sapiens) (UniProt P49840); conditions: at 10 µM
[2] = target: Glycogen synthase kinase-3 beta (Homo sapiens) (UniProt P49841); conditions: at 1 µM
[3] = target: Glycogen synthase kinase-3 beta (Homo sapiens) (UniProt P49841); conditions: at 10 µM
[4] = target: Homeodomain-interacting protein kinase 2 (Homo sapiens) (UniProt Q9H2X6); conditions: at 10 µM
[5] = target: T1, Serine/threonine-protein kinase haspin (Homo sapiens) (UniProt Q8TF76); conditions: at 10 µM
T1 sequence (whole entry): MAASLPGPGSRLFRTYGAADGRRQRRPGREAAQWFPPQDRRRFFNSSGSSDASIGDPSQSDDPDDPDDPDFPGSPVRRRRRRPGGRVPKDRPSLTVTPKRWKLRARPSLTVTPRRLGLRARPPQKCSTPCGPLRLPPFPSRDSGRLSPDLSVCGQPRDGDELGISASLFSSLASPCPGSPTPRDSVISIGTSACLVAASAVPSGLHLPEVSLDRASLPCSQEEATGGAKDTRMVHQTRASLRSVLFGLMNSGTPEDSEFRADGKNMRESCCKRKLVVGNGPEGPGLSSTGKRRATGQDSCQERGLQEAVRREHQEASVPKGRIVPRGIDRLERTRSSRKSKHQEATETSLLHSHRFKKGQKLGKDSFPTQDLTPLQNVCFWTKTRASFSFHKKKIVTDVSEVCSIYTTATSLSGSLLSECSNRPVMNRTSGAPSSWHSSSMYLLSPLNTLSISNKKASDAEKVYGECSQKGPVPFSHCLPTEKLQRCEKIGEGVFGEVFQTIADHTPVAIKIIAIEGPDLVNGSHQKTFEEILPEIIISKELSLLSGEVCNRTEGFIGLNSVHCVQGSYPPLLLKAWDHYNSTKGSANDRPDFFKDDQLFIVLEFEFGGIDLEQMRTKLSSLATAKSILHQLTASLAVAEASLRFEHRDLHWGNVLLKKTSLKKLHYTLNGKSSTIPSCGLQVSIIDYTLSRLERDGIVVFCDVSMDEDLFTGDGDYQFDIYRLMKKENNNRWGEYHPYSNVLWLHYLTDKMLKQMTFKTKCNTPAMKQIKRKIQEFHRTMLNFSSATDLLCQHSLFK

[6] = target: Tyrosine-protein kinase HCK (Homo sapiens) (UniProt P08631); conditions: at 10 µM
[7] = target: Tyrosine-protein kinase HCK (Homo sapiens) (UniProt P08631); conditions: at 10 µM; remark: listed apart in the source
[8] = target: Insulin-like growth factor 1 receptor (Homo sapiens) (UniProt P08069); conditions: at 10 µM
[9] = target: Glycogen synthase kinase-3 alpha (Homo sapiens) (UniProt P49840); conditions: at 1 µM
[10] = target: Homeodomain-interacting protein kinase 1 (Homo sapiens) (UniProt Q86Z02); conditions: at 1 µM
[11] = target: Homeodomain-interacting protein kinase 1 (Homo sapiens) (UniProt Q86Z02); conditions: at 10 µM
[12] = target: Homeodomain-interacting protein kinase 2 (Homo sapiens) (UniProt Q9H2X6); conditions: at 1 µM
[13] = target: T1, Serine/threonine-protein kinase haspin (Homo sapiens); conditions: at 1 µM
[14] = target: Tyrosine-protein kinase HCK (Homo sapiens) (UniProt P08631); conditions: at 1 µM
[15] = target: Tyrosine-protein kinase HCK (Homo sapiens) (UniProt P08631); conditions: at 1 µM; remark: listed apart in the source
[16] = target: Insulin-like growth factor 1 receptor (Homo sapiens) (UniProt P08069); conditions: at 1 µM
[17] = target: T2, Protein kinase C zeta type (Homo sapiens) (UniProt Q05513); conditions: at 10 µM
T2 sequence (whole entry): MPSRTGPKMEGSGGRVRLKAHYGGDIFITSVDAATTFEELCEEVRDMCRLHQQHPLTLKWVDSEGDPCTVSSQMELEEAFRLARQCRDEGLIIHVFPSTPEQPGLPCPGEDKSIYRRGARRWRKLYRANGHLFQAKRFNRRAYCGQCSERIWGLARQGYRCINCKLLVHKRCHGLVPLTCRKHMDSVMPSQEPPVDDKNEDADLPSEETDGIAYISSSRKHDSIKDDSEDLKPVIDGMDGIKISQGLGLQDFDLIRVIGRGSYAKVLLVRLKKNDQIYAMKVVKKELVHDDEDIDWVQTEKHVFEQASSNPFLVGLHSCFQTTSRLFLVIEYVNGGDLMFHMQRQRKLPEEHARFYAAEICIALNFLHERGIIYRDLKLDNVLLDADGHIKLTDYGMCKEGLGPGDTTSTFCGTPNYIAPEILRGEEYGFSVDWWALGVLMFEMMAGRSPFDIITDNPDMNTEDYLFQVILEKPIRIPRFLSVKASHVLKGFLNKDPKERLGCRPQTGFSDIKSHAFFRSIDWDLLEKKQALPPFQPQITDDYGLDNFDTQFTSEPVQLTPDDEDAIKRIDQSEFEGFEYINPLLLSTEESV

[18] = target: Homeodomain-interacting protein kinase 3 (Homo sapiens) (UniProt Q9H422); conditions: at 1 µM
[19] = target: Homeodomain-interacting protein kinase 3 (Homo sapiens) (UniProt Q9H422); conditions: at 10 µM

Sequence of Glycogen synthase kinase-3 alpha (Homo sapiens) (P49840 2-483 limits assumed): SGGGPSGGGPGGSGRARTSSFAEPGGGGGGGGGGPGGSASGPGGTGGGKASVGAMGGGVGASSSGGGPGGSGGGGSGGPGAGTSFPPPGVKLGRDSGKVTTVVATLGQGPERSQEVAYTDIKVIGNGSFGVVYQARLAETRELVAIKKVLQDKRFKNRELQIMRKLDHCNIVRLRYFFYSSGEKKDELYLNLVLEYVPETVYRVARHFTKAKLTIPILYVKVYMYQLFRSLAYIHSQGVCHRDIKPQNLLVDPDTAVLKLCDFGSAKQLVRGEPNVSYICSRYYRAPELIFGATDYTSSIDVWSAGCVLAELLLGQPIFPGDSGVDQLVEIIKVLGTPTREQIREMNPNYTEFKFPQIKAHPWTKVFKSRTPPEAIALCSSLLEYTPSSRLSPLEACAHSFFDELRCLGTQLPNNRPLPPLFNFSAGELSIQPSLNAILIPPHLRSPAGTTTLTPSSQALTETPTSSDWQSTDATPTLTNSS
Sequence of Glycogen synthase kinase-3 beta (Homo sapiens) (P49841 whole entry, looked up): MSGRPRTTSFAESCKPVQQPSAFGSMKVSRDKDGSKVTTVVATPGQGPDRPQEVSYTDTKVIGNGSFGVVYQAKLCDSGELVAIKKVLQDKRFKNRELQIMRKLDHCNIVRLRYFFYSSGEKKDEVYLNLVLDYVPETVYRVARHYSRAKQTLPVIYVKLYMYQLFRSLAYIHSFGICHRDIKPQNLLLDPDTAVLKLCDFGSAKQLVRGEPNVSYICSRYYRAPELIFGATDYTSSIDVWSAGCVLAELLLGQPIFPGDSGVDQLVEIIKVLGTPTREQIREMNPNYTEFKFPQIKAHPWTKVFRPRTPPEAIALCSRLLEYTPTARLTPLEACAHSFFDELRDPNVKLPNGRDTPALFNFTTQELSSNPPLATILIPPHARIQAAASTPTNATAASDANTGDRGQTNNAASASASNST
Sequence of Homeodomain-interacting protein kinase 3 (Homo sapiens) (Q9H422 whole entry, looked up): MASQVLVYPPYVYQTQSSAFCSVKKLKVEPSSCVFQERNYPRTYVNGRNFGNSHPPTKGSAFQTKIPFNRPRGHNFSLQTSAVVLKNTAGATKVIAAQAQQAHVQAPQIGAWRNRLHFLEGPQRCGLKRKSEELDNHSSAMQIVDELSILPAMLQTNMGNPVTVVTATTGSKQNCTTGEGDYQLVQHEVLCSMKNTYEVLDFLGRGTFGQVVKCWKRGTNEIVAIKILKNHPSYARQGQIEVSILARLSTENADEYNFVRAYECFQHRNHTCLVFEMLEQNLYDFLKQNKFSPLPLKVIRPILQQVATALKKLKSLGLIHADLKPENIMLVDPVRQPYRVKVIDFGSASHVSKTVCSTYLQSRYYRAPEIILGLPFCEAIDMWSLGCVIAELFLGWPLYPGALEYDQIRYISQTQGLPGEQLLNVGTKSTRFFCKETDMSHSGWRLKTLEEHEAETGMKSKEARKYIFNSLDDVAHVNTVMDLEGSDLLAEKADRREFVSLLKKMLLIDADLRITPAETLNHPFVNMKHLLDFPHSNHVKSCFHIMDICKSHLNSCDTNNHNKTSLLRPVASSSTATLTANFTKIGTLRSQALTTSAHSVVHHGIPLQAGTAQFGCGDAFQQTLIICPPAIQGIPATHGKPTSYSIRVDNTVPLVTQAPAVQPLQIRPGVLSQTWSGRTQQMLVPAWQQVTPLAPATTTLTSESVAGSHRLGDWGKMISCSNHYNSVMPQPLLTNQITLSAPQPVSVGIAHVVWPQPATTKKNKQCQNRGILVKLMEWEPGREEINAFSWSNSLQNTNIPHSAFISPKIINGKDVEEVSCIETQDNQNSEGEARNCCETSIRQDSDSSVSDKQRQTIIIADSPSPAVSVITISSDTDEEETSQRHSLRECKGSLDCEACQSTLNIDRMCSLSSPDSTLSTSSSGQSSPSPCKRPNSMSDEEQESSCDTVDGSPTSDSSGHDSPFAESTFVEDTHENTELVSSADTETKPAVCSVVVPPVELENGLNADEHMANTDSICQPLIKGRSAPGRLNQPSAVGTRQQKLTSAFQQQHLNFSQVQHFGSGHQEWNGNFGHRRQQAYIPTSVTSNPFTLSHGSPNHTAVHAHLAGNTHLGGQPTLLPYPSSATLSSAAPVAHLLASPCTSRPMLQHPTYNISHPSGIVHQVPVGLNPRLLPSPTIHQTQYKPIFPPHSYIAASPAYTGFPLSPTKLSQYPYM
Sequence of Homeodomain-interacting protein kinase 2 (Homo sapiens) (Q9H2X6 whole entry, looked up): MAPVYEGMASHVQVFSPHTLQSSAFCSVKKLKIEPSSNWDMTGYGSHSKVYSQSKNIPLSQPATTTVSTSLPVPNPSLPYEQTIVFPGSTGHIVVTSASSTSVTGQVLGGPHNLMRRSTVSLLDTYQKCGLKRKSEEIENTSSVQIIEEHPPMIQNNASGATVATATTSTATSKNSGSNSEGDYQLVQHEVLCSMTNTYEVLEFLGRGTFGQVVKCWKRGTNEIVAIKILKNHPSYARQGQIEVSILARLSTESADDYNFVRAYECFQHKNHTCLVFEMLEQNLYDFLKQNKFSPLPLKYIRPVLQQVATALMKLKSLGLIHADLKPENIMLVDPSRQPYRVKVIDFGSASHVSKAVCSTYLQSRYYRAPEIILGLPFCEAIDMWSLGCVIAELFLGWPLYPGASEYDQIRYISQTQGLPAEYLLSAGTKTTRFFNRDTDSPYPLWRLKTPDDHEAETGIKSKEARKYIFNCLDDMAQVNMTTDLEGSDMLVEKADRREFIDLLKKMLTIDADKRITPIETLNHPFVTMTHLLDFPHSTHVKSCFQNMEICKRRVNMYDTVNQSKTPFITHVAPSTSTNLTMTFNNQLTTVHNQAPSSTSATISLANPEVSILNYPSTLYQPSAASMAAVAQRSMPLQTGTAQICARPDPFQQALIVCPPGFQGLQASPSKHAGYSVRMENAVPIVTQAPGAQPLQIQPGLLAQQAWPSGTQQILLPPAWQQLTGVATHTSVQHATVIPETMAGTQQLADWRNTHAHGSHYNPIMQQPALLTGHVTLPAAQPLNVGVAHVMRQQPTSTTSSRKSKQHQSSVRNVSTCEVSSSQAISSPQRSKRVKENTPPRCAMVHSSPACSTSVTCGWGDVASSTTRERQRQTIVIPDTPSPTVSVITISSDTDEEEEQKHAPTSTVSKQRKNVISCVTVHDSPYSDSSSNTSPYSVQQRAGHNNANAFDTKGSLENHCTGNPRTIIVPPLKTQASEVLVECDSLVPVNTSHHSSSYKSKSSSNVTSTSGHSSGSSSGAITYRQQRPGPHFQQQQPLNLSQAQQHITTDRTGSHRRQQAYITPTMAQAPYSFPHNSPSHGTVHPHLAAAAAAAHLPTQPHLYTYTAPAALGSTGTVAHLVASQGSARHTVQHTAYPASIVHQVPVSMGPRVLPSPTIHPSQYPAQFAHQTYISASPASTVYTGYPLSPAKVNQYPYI
Sequence of Insulin-like growth factor 1 receptor (Homo sapiens) (P08069 31-736 limits assumed): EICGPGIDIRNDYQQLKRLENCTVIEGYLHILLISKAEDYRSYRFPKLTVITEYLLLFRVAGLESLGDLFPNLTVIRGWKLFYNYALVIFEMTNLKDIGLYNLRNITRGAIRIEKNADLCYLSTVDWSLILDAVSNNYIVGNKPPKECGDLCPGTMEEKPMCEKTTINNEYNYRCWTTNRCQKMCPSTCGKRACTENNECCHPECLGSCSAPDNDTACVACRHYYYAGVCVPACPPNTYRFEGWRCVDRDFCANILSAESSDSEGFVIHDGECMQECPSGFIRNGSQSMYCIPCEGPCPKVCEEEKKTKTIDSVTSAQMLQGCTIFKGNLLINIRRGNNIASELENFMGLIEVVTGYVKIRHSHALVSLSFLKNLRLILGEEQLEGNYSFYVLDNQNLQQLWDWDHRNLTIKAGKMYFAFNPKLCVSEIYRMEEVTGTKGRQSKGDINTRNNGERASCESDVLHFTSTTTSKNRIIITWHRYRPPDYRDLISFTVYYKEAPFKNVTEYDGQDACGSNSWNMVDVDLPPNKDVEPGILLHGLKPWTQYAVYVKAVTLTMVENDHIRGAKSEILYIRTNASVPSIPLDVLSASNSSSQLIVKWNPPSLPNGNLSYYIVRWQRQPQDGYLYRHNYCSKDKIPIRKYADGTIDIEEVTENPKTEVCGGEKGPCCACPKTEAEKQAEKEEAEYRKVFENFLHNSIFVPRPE
Sequence of Insulin-like growth factor 1 receptor (Homo sapiens) (P08069 741-1367 limits assumed): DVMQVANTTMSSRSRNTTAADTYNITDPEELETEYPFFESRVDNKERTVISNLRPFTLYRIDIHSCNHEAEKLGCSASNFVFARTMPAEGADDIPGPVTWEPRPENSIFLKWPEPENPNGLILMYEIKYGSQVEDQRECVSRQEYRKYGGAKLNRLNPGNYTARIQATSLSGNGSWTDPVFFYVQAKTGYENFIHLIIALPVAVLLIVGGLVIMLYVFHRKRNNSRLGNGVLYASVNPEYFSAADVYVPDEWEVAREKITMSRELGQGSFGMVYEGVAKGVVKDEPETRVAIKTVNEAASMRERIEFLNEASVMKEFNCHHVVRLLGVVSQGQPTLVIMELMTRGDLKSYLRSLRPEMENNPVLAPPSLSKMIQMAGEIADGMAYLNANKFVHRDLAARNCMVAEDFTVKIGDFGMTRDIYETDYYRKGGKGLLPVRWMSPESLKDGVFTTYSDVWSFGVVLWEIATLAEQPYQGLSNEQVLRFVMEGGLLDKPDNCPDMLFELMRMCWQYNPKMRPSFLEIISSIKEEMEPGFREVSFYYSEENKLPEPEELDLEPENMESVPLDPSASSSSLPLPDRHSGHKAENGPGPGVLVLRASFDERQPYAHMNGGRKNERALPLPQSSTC

SMILES: O=c1c(-c2ccc(F)cc2)c(-c2ccncc2)[nH]n1-c1ccc(Cl)cc1
- residual activity [1]: 69%
- residual activity [2]: 102%
- residual activity [3]: 56%
- residual activity [4]: 99%
- residual activity [5]: 75%
- residual activity [6]: 61%
- residual activity [7]: 81%
- residual activity [8]: 73%

SMILES: Nc1ncnc2[nH]nc(Nc3ccc(F)cc3)c12
- residual activity [9]: 98%
- residual activity [1]: 90%
- residual activity [2]: 100%
- residual activity [3]: 93%
- residual activity [10]: 108%
- residual activity [11]: 96%
- residual activity [12]: 100%
- residual activity [4]: 92%
- residual activity [13]: 78%
- residual activity [5]: 53%
- residual activity [14]: 37%
- residual activity [6]: 16%
- residual activity [15]: 56%
- residual activity [7]: 11%
- residual activity [16]: 127%
- residual activity [8]: 94%
- residual activity [17]: 98%

SMILES: CCN1/C(=C/C(C)=O)Sc2ccc(OC)cc21
- residual activity [1]: 34%
- residual activity [3]: 63%
- residual activity [18]: 82%
- residual activity [19]: 75%
- residual activity [13]: 17%
- residual activity [5]: 4%
- residual activity [14]: 76%
- residual activity [6]: 71%
- residual activity [16]: 70%

SMILES: N#C/C(=C1/Nc2ccccc2S1)c1ccnc(NCCc2cccnc2)n1
- residual activity [9]: 1%
- residual activity [1]: -1%
- residual activity [2]: 8%
- residual activity [3]: 1%
- residual activity [12]: 47%
- residual activity [4]: 6%
- residual activity [18]: 88%
- residual activity [19]: 21%
- residual activity [13]: 36%
- residual activity [5]: -2%
- residual activity [14]: 60%
- residual activity [6]: 26%
- residual activity [15]: 88%
- residual activity [7]: 68%
- residual activity [16]: 143%
- residual activity [8]: 72%
